D3 antag: qHTS of D3 Dopamine Receptor Antagonist: qHTS | D(3) dopamine receptor (Homo sapiens), P35462 | D3R cells, DiscoveRx beta-arrestin luminescence, antagonist mode; hits give low values | max response, negative = inhibition, % | 360,000 compounds, 2.5% hits | AID 652054, 2013; in the data active = max response below about -50%; inconclusive = no clear call, values can overlap the other calls
Target sequence (P35462 whole entry, looked up): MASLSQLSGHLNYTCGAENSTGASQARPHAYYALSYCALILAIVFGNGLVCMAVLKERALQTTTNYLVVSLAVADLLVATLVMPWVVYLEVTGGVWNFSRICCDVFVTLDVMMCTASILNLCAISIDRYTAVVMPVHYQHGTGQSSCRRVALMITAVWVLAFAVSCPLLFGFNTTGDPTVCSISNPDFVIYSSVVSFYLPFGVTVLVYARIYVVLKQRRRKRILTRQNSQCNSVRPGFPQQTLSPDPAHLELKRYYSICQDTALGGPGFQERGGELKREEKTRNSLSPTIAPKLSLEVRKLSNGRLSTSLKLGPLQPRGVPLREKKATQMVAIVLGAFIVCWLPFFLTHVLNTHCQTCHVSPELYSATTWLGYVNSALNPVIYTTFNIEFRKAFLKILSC
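Cells plated overnight at 1500 cells/well, then exposed to library compounds with dopamine controls for 90 minutes at 37 degrees C. DiscoveRx reagent added for 30–60 minutes at room temperature; luminescence read, quantitative HTS format.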
D1 antag: Antagonist of Human D 1 Dopamine Receptor: qHTS | HEK293 TREx D1 cells, calcium flux, dopamine EC80; hits give low values | 360,000 compounds, 3.2% hits | activity change, negative = inhibition, % at 10 µM; in the data active = activity change below about -30%
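Kinetic fluorescence of a calcium dye serves as the read-out. D1-expressing Hek293 Trex cells, induced overnight at 30 C, are exposed to compound for 180 s before an EC80 dopamine addition, then read 180 s further.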
D3 ag: qHTS of D3 Dopamine Receptor Agonist: qHTS | D3R DiscoveRx beta-arrestin cells, luminescence, 90 min | max activation, % | 410,000 compounds, 0.58% hits; in the data active = max activation above about 30%
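Agonist mode: compounds and dopamine controls were applied to plated cells for 90 min at 37 degrees C after an overnight attachment at 1500 cells/well. Luminescent read-out followed 30 - 60 minutes at room temperature with DiscoveRx detection reagent.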
D1 PAM: Potentiators of Human D1 Dopamine Receptor: qHTS | HEK293 TREx D1 cells, calcium flux, dopamine EC20 potentiation | potentiation, % at 10 µM | 360,000 compounds, 0.036% hits | AID 504651, 2011; in the data active = potentiation above about 30%
D1 ag: Allosteric Agonists of the Human D1 Dopamine Receptor: qHTS | AID 504660, 2011 | activation, % at 2 µM | HEK293 T-REx D1 cells, calcium flux, agonist mode | D(1A) dopamine receptor (Homo sapiens), P21728 | 360,000 compounds, 1% hits; in the data active = activation above about 30%
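Tetracycline-induced HEK293 TREx D1 cells, force-coupled to calcium signalling, were dye-loaded with a no-wash calcium kit. Compound was pin-added after a 10 s baseline. Fluorescence was read kinetically at 1 cycle/s for 180 s, with calcium rises flagged as agonism.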
Large screens that a line does not name were inactive. Rows were chosen to be rich in hits. Some 6% of all compounds tested hit in one or more screens of this group.

CCc1ccccc1NC(=O)CSc1nc2c(c(=O)[nH]1)CN(Cc1ccccc1OC)CC2	none (no result: D3 antag)
COc1ccc(-c2cccc(NS(=O)(=O)c3cc(C)c(Cl)cc3C)c2)nn1	none (no result: D3 antag)
CSc1ccc(CNC(=O)CCn2c(=O)c3cccn3c3ccc(F)cc32)cc1	none (no result: D3 antag)
CCc1ccc(NCc2cc3ccc(OC)cc3n(CC(=O)Nc3ccc(C)c(Cl)c3)c2=O)cc1	none (no result: D3 antag)
C/C(=N\NC1=NCCN1)c1ccc(N)c([N+](=O)[O-])c1	D3 antag inconclusive
CN1CCN(C(=S)c2ccc(Cl)cc2)CC1	D3 antag -87
O=C(Oc1cccc(C(=S)N2CCOCC2)c1)c1ccc([N+](=O)[O-])cc1[N+](=O)[O-]	D3 antag -50.8
O=[N+]([O-])c1ccc(O)c(/C=N/n2c(-c3ccccc3)n[nH]c2=S)c1	D3 antag inconclusive
OC(COc1ccc2c(c1)OCO2)CN1CCN(c2ccccc2)CC1 (configuration not stated)	D3 antag -63
COCCNC(=O)CCc1c(C)nc2c(-c3ccc(F)cc3)c(C)nn2c1C	none
COc1cc(C(=O)NNC(=S)NC(=O)c2ccc(F)cc2)cc(OC)c1OC	D1 ag 44.3
CCOc1ccccc1NC(=O)c1cc(S(=O)(=O)N2CCN(CC)CC2)ccc1Cl	none
CC[C@@]12C(=O)N(c3cccc(Br)c3)C(=O)N1[C@H](c1ccc(Cl)cc1)[C@@H]1C(=O)N(C3CCCCC3)C(=O)[C@@H]12	none
CCn1c(-c2ccc(F)cc2)n[nH]c1=S	D3 antag -88.0
Cc1ccccc1C(OCCN(C)C)c1ccccc1 (configuration not stated)	D3 antag -53.4 (no result: D1 antag, D3 ag, D1 PAM, D1 ag)
CCOc1cc(NC(=O)C2CCCCC2)c(OCC)cc1NC(=O)c1ccccn1	D3 ag 49.0
C[C@H](NC(=O)c1nc[nH]c1C(=O)N[C@@H](Cc1ccccc1)C(=O)OCc1ccccc1)C(=O)OCc1ccccc1	D1 antag -31
CCCc1ccc(C(=O)NC(=O)c2ccccc2O)cc1	D1 antag -64
Cc1cc(C)c(C#N)c(SCc2ccccc2[N+](=O)[O-])n1	none
CC(C)[C@H](NC(=O)c1ccc(Cl)c([N+](=O)[O-])c1)C(=O)NCc1ccc(F)cc1	D3 antag inconclusive
O=C(O)CCC(=O)N1CCN(c2cccc(Cl)c2)CC1	D3 antag -63
O=C(Cc1ccccc1)Nn1c(O)c(/C=C2\C=Nc3ccccc32)sc1=S	D1 ag 99.4
O=C(c1ccc(Cl)cc1)C1CCN(Cc2ccccc2)CC1	D3 antag -113.9
CC(=O)c1nc(N2C(=O)CC(Cc3cc(C)cc(C)c3)C2=O)sc1C (configuration not stated)	D3 antag inconclusive
COc1ccccc1NC(=O)c1cc(=O)c2ccc(C)c(C)c2o1	none (no result: D3 antag)
CCN(CC)S(=O)(=O)c1ccc(N=Nc2c(N)[nH]c(=O)[nH]c2=O)cc1	D1 antag -41
O=[N+]([O-])c1ccc(/C=N/n2c(COc3ccccc3)n[nH]c2=S)cc1	D3 antag -90
Cc1ccc(C)c(N2CCN(C(=O)c3c4c(nc5ccccc35)C(=O)N(C3CCCCC3)C4)CC2)c1	none (no result: D3 antag)
COc1ccc(/C=C2/SC(=S)N(Cc3ccccc3)C2=O)cc1O	D3 antag inconclusive
O=C(NNC(=O)C1CCN(Cc2ccccc2)CC1)c1cccc(Cl)c1	D1 antag -62.2
OC(COCc1ccc(Cl)cc1)CN1CCN(c2ccccn2)CC1 (configuration not stated)	D3 ag 59
CN1CCN(S(=O)(=O)c2cccc(S(=O)(=O)c3ccc(Cl)c(Cl)c3)c2)CC1	D1 antag -53.0
O=C(c1ccccc1-c1nc(-c2ccc(Cl)cc2)no1)N1CCCC1	D1 antag -35
Cc1ccc(S(=O)(=O)N2CCN(c3ccccc3)CC2)cc1C(N)=O	D3 ag 34.5
CCC(CC)NC(=O)COC(=O)c1cc(Br)ccc1Cl	D1 antag -36
Cc1ccc(CNC(=O)c2cc3c(=O)n(C)c4ccccc4c3n2C)o1	D1 antag -45 (no result: D1 PAM)
COc1ccc(C(=O)NC2CC(=O)N(c3ccc4c(c3)OCCO4)C2)cc1 (configuration not stated)	none (no result: D3 antag, D1 antag)
CC(C)CNS(=O)(=O)c1cc(C(=O)N2CC(C)OC(C)C2)c(Cl)cc1Cl (configuration not stated)	D3 antag -54.6
COC(=O)c1ccccc1NC(=O)CN1CCc2ccccc2C1	none
CCOC(=O)c1ccc(NC(=O)Nc2ccon2)cc1	D3 antag inconclusive
O=C(Nc1ccc(Cl)cn1)c1cccnc1	D3 antag -51
CCOc1ccc2[nH]c(C)c(CN3CCOCC3)c(=O)c2c1	none
Cc1ccc(S(=O)(=O)N2CCCCC2)cc1NC(=O)C1=NN(c2ccccc2)C(=O)CC1	D1 antag -43.9
CN1CCN(S(=O)(=O)c2ccc(NC(=O)c3cccs3)cc2)CC1	none
Fc1ccc(OCCCCCN2CCCC2)cc1	none
COc1ccc(C(CNC(=O)COc2cc(C)cc(C)c2)N2CCCCC2)cc1 (configuration not stated)	none (no result: D3 antag)
CCCCC(CC)CNC(=O)CCCn1c(=O)[nH]c2ccsc2c1=O (configuration not stated)	none (no result: D3 antag)
Cn1cc(-c2cc3n(n2)CCC(=O)N3CCCC(=O)NCc2ccccc2Cl)c2ccccc21	D1 antag -48 (no result: D3 antag)
Cc1cc2c(n1-c1ccc(C(=O)NCc3ccccc3Cl)cc1)CCCC2	none (no result: D3 antag)
COc1ccc(C(=O)c2sc(Nc3ccccc3)nc2C)cc1	none
CN1CCN(c2ncccc2S(=O)(=O)N2CCCCC2)CC1	D3 antag -67
COc1ccc(C(CNC(=O)CNC(=O)c2cccc(C)c2)N2CCCCC2)cc1 (configuration not stated)	D3 antag -51.7 (no result: D1 antag, D1 PAM, D1 ag)
CCCc1nn(-c2cc(Cl)ccc2OC)c2c1C(=O)CCC2	D1 antag -46.2

From PubChem BioAssay
